Screening data: PubChem BioAssay, several laboratories
NR2F2 inh: blocks human COUP-TFII nuclear receptor | inhibition, % at 8.6 µM | P24468 | HEK293T NGFI-A luciferase reporter, luminescence | AID 686940 | actives 0.7% (n = 370,000);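 active means inhibition above a per-plate cutoff, mean inhibition of test wells between control levels plus 3 SD, cut at about 38% in these data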;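 further: cells cotransfected with COUP-TFII expression vector driving the NGFI-A reporter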
NCOA1 inh: inhibitors of human steroid receptor coactivator 1 (SRC1); Q15788; HEK293 GAL4-SRC1 luciferase reporter, luminescence; inhibition, % at 3.6 µM; actives 0.12% (n = 360,000);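 active means inhibition above the campaign mean plus 3 SD, with each screening campaign given its own cutoff, cut at about 60% in these data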
LRH-1 inv ag: NR5A2 inverse agonism in reporter assay. actives 0.13% (n = 360,000). HEK293T StAR-luciferase reporter, LRH-1 transfected, 24 h. inhibition, % at 3.6 µM. AID 602396;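 active means inhibition above the mean inhibition of all tested compounds plus 3 SD, cut at about 73% in these data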
Target sequence (O00482 whole entry, looked up): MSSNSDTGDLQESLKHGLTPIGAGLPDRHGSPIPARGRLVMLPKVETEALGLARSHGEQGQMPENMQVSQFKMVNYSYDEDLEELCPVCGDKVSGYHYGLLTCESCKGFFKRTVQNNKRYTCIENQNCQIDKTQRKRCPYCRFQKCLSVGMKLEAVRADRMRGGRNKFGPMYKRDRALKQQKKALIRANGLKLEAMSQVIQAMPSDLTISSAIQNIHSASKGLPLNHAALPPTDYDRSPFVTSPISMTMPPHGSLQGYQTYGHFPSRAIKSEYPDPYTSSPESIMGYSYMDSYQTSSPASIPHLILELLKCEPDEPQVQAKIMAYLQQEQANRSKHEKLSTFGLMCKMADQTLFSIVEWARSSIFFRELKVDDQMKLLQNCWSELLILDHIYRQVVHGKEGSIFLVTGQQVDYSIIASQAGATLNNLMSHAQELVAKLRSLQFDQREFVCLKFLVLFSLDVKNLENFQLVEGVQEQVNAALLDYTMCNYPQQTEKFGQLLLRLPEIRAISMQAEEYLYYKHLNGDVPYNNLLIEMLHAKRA
Gli-Sufu block: antagonists of Gli-Sufu signaling | Sufu-KO-LIGHT fibroblasts, Gli luciferase reporter luminescence | inhibition, % at 5 µM | actives 0.74% (n = 340,000) | AID 588413;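 active means inhibition above about 55%, limit read from the data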
SRC3 inh: inhibitors of human steroid receptor coactivator 3 (SRC3) | Q9Y6Q9 | HEK293 GAL4-SRC3 luciferase reporter, luminescence | inhibition, % at 3.6 µM | actives 0.17% (n = 360,000) | AID 588352;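 active means inhibition above a per-campaign cutoff, the mean of all compounds plus 3 SD, cut at about 60% in these data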;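 further: higher means less SRC3-driven luciferase light from the GAL4 reporter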
SRC2 inh: inhibits human steroid receptor coactivator 2; actives 0.17% (n = 370,000); HEK293 GAL4-SRC2 luciferase reporter, luminescence; Q15596; inhibition, % at 9 µM;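 active means inhibition above the mean inhibition of all tested compounds plus 3 SD, set per campaign, cut at about 52% in these data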
Gli-Sufu confirm: confirmation of Gli-SUFU pathway antagonists | shares compounds with Gli-Sufu block | Sufu-KO-LIGHT cells, Gli luciferase reporter, luminescence | inhibition, % at 5 µM | actives 40% (n = 2,500) | AID 602428;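 active means mean inhibition at 5 µM reaching about 45%, limit read from the data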
Gli cytotox: cytotoxicity counter-screen for Gli-SUFU antagonists | shares compounds with Gli-Sufu block | Sufu-KO-LIGHT cells cytotoxicity, ATP luminescence | cytotoxicity, % at 5 µM | actives 32% (n = 2,500);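 active means mean cytotoxicity at 5 µM above about 25%, limit read from the data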;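 further: cells exposed to compound overnight for roughly 16 to 18 hours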
Wnt3a cs: Wnt3a reporter inhibition counter-screen. inhibition, % at 6.25 µM. actives 20% (n = 2,500). shares compounds with Gli-Sufu block. Wnt-LIGHT cells, Wnt3a-driven luciferase reporter, luminescence;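 active means mean inhibition above about 25%, limit read from the data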
Hits are given with their value; . = inactive; / = not tested or not shown. Rows were chosen to be rich in hits. Some 1.3% of all compounds tested hit in one or more screens of this group.

SMILES	NR2F2 inh	NCOA1 inh	LRH-1 inv ag	Gli-Sufu block	SRC3 inh	SRC2 inh	Gli-Sufu confirm	Gli cytotox	Wnt3a cs
CCOC(=O)[C@]12CCCCC/C=C\1N(CCc1ccc(Cl)cc1)C(=O)[C@H]2CC(=O)NCCC(C)C	.	/	/	/	/	.	/	/	/
O=C(/C=C(\Nc1cc(Cl)c(F)c(Cl)c1)c1ccccc1)c1ccccc1	.	/	/	/	/	.	/	/	/
Cc1ccc2nc(NC(=O)C3CCN(S(=O)(=O)c4cccnc4)CC3)sc2c1	.	.	.	.	.	.	/	/	/
C=CCCC(=O)N1CCC(C(=O)NCC2COc3ccccc3O2)CC1 (stereo not drawn)	.	/	/	/	/	.	/	/	/
COC(=O)[C@]12C[C@H](CC(=O)NCCC(C)C)C(=O)N(Cc3ccco3)C1=C[C@H](C(C)C)O[C@@H]2C1CC1	.	/	/	/	/	.	/	/	/
CCCC1CCC2(CCCN2CCOC(=O)Nc2ccccc2OC)CC1 (stereo not drawn)	.	/	/	/	/	/	/	/	/
CCOC(=O)c1cc(NC(=O)COc2ccc([N+](=O)[O-])cc2)cc(C(=O)OCC)c1	.	.	.	63	.	.	.	.	.
CCn1c(-c2nonc2NC(=O)c2ccccc2)nc2ccccc21	.	.	.	69.8	.	.	.	.	.
Cc1csc(N(C(=O)c2cccc(S(=O)(=O)N3CCCC3)c2)c2ccccc2)n1	.	.	.	.	.	.	/	/	/
Cc1ccc2[nH]c3c(N4CCN(Cc5ccccc5)CC4)ncnc3c2c1	.	.	.	.	.	.	53.4	37.3	.
O=C(O)c1cccc(N/N=C/c2sc(N3CCOCC3)nc2-c2ccccc2)c1	.	.	.	.	.	.	/	/	/
CCOc1ccc2c(c1)C(C)=CC(C)(C)N2S(=O)(=O)c1ccc(C)cc1	.	.	.	67.0	.	.	64.2	62.0	.
COC(=O)[C@H](Cc1ccccc1)N1CC(N2CCCC2)CS1(=O)=O (stereo partly drawn)	.	/	/	/	/	.	/	/	/
O=C(c1cnc(N2CCN(c3ccccn3)CC2)c2ccccc12)N1CCN(c2cccc(Cl)c2)CC1	.	.	.	65.3	.	.	53.9	36.1	.
O=C(NC1CCCCC1)c1ccc(S(=O)(=O)NCc2ccco2)cc1	.	.	.	.	.	.	/	/	/
CCOC(=O)COc1ccc2c3c(c(=O)oc2c1C)CCC3	.	.	.	.	.	.	/	/	/
Cc1ccc(C23CC4CC(CC(C(=O)N5CCN(C)CC5)(C4)C2)C3)cc1	.	.	.	.	.	.	/	/	/
O=C(N/N=C/c1ccc([N+](=O)[O-])s1)c1ccncc1	/	.	.	.	.	/	/	/	/
COC(=O)[C@]12C[C@H](CC(=O)NCc3cccs3)C(=O)N(Cc3ccc(Cl)cc3Cl)C1=C[C@H](C(C)C)O[C@@H]2C1CC1	.	/	/	/	/	.	/	/	/
COc1cc(C2c3cc4c(cc3OC(NNC(N)=O)C2C)OCO4)cc(OC)c1OC (stereo not drawn)	.	.	.	56	.	.	55	62	.
COc1cccc(C2=NCCc3cc4c(cc32)OCO4)c1OC	.	.	.	.	.	.	/	/	/
COc1cccc(OCC(O)CN2CCC(CN3C(=O)c4cccc5cccc(c45)C3=O)CC2)c1 (stereo not drawn)	.	.	.	.	.	.	/	/	/
Nc1ccc(Nc2nc(-c3cc4ccccc4oc3=O)cs2)cc1	.	.	.	.	.	.	/	/	/
CSc1ccc(Cn2c(C)c(C(=O)NCc3ccc(C(C)C)cc3)sc2=O)cc1	.	.	.	/	.	.	/	/	/
COC(=O)c1cc(S(=O)(=O)N2CCN(c3ccc(C(C)=O)cc3)CC2)c[nH]1	.	.	.	62	.	.	.	.	.
SMILES	NR2F2 inh	NCOA1 inh	LRH-1 inv ag	Gli-Sufu block	SRC3 inh	SRC2 inh	Gli-Sufu confirm	Gli cytotox	Wnt3a cs
CCNC(=S)N1CCC(Cc2ccccc2)CC1	.	.	.	.	.	.	/	/	/
C#CCN1C(C(=O)OC)CN(CCCCCC)CCS1(=O)=O (stereo not drawn)	.	/	/	/	/	.	/	/	/
CCN1C(=O)CS/C1=N\S(=O)(=O)c1ccc(Cl)cc1	.	.	.	.	.	.	/	/	/
Cc1cccc(CSC(Nc2ccc(F)cc2)=C(C#N)C#N)c1	.	.	.	55.7	.	.	61.8	.	52.4
CCOC(=O)c1c(CSc2nc(C)cc(C)c2C#N)n(C)c2cc(Br)c(OC(C)=O)cc12	.	.	.	79	.	.	80	38	.
CC1=C2N=C(N)N(Cc3ccccc3)C(Cc3ccccc3)C2n2c(=O)n(-c3ccccc3)c(=O)n2C1 (stereo not drawn)	.	/	/	/	/	.	/	/	/
CC(=O)N1CCc2cc(S(=O)(=O)NC3CCN(C(=O)CCl)CC3)ccc21	.	/	/	/	/	.	/	/	/
Cc1ccccc1N1C(=O)c2cccc([N+](=O)[O-])c2C1=O	.	.	.	64.8	.	.	.	.	.
Cc1ccc(NC(=O)CNc2cccc(S(=O)(=O)N3CCOCC3)c2)cc1F	.	.	.	.	.	.	/	/	/
Cc1cc(SC#N)cc(C)c1NC(=O)CCl	.	.	.	.	.	.	46.1	50.2	.
C/C=C/COC(=O)c1[nH]c2c(c1C)C(=O)CC(c1ccco1)C2 (stereo not drawn)	.	.	.	56	.	.	67	60	.
CCOc1ccc(NC(=O)NCCCn2c(C)nc3cc(C)c(C)cc32)cc1	.	.	.	.	.	.	/	/	/
CCOc1ccc2nc(NC(=O)CSc3nnnn3C3CCCCC3)sc2c1	.	.	.	71	.	.	.	.	.
CC(COc1cccc(OC(F)(F)F)c1)CN1CCC(C(O)(c2ccccc2)c2ccccc2)CC1 (stereo not drawn)	.	/	/	/	/	.	/	/	/
Cc1ccc2[nH]c3c(N4CCN(Cc5ccc6c(c5)OCO6)CC4)ncnc3c2c1	.	/	/	/	/	.	/	/	/
CC(=O)NS(=O)(=O)c1ccc(NC(=O)c2cccc(S(=O)(=O)N3CCc4ccccc43)c2)cc1	.	.	.	.	.	.	/	/	/
CCN(CC(=O)Nc1cc(Cl)ccc1C)C(=O)CSCc1c(C)noc1C	.	.	.	.	.	.	.	.	.
Cn1c(SCC(=O)Nc2ccc(S(=O)(=O)Nc3nccs3)cc2)nc2sc3c(c2c1=O)CCCC3	.	/	/	/	/	.	/	/	/
COc1ccc(CCN2CC(C(=O)NCCc3ccc(C(F)(F)F)cc3)CCC2=O)cc1 (stereo not drawn)	.	.	.	.	.	.	.	.	.
CCn1c(COc2ccc3c(c2)OCO3)nnc1SCC(=O)c1ccccc1	.	.	.	67	.	.	.	.	.
N#C/C(=C(/O)c1ccc([N+](=O)[O-])s1)c1nc2ccccc2[nH]1	.	.	.	.	.	.	59	.	33
CCCC[C@H]1C2CC(OC(=O)NCc3ccc(Cl)cc3)C(C2)[C@H]2CCCCN21 (stereo partly drawn)	.	/	/	/	/	.	/	/	/
CC(c1ccc(F)cc1)n1cc(C(=O)NCCN(C)C)nn1 (stereo not drawn)	.	.	.	56.7	.	.	.	.	.
